From PubChem BioAssay (NCATS)
Inconclusive results are not listed. Calls of active or inactive are those of the source. Unless noted, the call rests on the fitted dose curve; in most records, active means well fitted curve in the direction sought with a large enough effect; inconclusive means small, poorly fitted or top-dose-only effect, or another doubt; inactive means no such curve, though single readings can be large; an effect the other way counts as inactive or inconclusive.

Columns and labels:
[1] = molecular target: D(1A) dopamine receptor (Homo sapiens) (UniProt P21728); assay: HTS Assay for Allosteric Agonists of the Human D1 Dopamine Receptor: Primary Screen for Agonists (AID 488981); further: 0% is about no effect
Summary of the method: (§1)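 Calcium flux in an inducible, force-coupled HEK293 Trex D1 line (overnight at 30 C): agonist mode is the 180 s kinetic read after compound; potentiator mode is the following 180 s read after dopamine at EC20.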

[2] = molecular target: D(1A) dopamine receptor (Homo sapiens) (UniProt P21728); assay: HTS Assay for Allosteric Agonists of the Human D1 Dopamine Receptor: Primary Screen for Potentiators (AID 488982); further: potency means the concentration at half of the fitted maximal effect
Summary of the method: as §1

[3] = molecular target: D(1A) dopamine receptor (Homo sapiens) (UniProt P21728); assay: HTS Assay for Allosteric Agonists of the Human D1 Dopamine Receptor: Primary Screen for Antagonists (AID 488983);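 further: calcium flux response to an EC80 dopamine challenge measured with no-wash dye; on the % scale 0 is the no-effect control and ±100 the full control effect; nearly all actives have a fitted effect of over 65% in size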
Summary of the method: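 Tetracycline-induced HEK293 T-REx D1 line, force-coupled to calcium flux, read with no-wash calcium dye. Compound added after 10 s baseline, read 180 s for agonism, then EC80 dopamine added and read a further 180 s.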

[4] = molecular target: ATPase family AAA domain-containing protein 5 (Homo sapiens) (UniProt Q96QE3); assay: Validation screen for small molecules that inhibit ELG1-dependent DNA repair in human embryonic kidney (HEK293T) cells expressing luciferase-tagged ELG1 (AID 493107); further: nearly all actives have a fitted effect of over 70% in size; further: potency means the concentration at half of the fitted maximal effect
Summary of the method: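 HEK293T cells expressing luciferase-tagged ELG1, 2,000 per well, treated with 5-fluorouridine plus compound for 16 h at 37 C. ONE-Glo luminescence after 30 min at room temperature reports ELG1 reporter level.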

[5] = Nrf2 qHTS screen for inhibitors: Validation (AID 493153; active means well fitted inhibition curve with a large enough effect in the main read-out, with a control signal flat, not every such curve was filed as active; further: potency means the concentration at half of the fitted maximal effect); conditions: Potency: luciferase luminescence; viability change: measured here: cytotoxicity max response
Summary of the method: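 A549 cells carrying ARE-firefly luciferase reporter, 5000 cells/well in 5% FBS OPTI-MEM, treated with compound over a concentration series for 18-24 h at 37 C. Luciferase luminescence gave Nrf2 activity; CellTiter-Fluor fluorescence gave viability.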

[6] = qHTS for Inhibitors of Cell Surface uPA Generation: Validation Assay (AID 493164); further: 0% is about no effect
Summary of the method: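 RAW 264.7 cells (4000/well) were plated overnight, then exposed for 18 h at 37 C, 5% CO2 to compounds in a 7-point 1:5 titration (2.45 nM–38.3 uM final). Intracellular ATP was read by ATP-Lite luminescence.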

[7] = molecular target: Peptidyl-prolyl cis-trans isomerase NIMA-interacting 1 (Homo sapiens) (UniProt Q13526); assay: qHTS Validation Assay to Find Inhibitors of Pin1 (AID 504536; active means well fitted inhibition curve with a large enough effect in the polarisation, with a control signal flat, not every such curve was filed as active; the % refers to the polarisation; further: potency means the concentration at half of the fitted maximal effect)
Summary of the method: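 Fluorescence polarization competition: compounds (titration) displace HiFluor-488-labeled Pin1-1b peptide from Pin1 (0.3 uM final) in pH 7.5 HEPES buffer with DTT, 10 min at room temperature; %Activity normalized to no-enzyme wells, curves fitted.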

[8] = molecular target: Phosphoglycerate kinase, glycosomal (Trypanosoma brucei brucei) (UniProt P07378); assay: qHTS Validation Assay to Find Inhibitors of Phosphoglycerate Kinase (AID 504547);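 further: control wells lack PGK and mark full inhibition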
Summary of the method: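 Inhibition of the enzyme is judged by a Kinase-Glo Plus luminescent signal following a one-hour incubation at room temperature. Because 1,3-BPG is unstable, it is made in situ by GAPDH at 100nM final; no-PGK wells define the baseline.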

[9] = molecular target: phosphoglycerate mutase (Leishmania major) (UniProt Q4Q090); assay: qHTS Validation Assay to Find Inhibitors of Phosphoglycerate Mutase (AID 504548); conditions: Potency: inhibition qHTS;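 further: end-point luminescence from Kinase-GloPlus after the PGAM reaction; series mostly up to about 58 µM; on the % scale 0 is the no-effect control and ±100 the full control effect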
Summary of the method: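 L. major PGAM (1.25nM final) was added to substrate buffer and pinned compound, incubated 45 minutes at room temperature, then Kinase-GloPlus added; luminescence read after 10 minutes. Buffer: 100 mM TEA pH 7.6, 5 mM MgCl2, 0.01% Tween-20.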

[10] = molecular target: Ubiquitin carboxyl-terminal hydrolase 1 (Homo sapiens) (UniProt O94782); assay: Inhibitors of USP1/UAF1: Pilot qHTS (AID 504865); further: nearly all actives have a fitted effect of over 35% in size; further: potency means the concentration at half of the fitted maximal effect
Summary of the method: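 Deubiquitinase activity followed as kinetic rhodamine fluorescence release from 150 nM Ub-Rho. 1 nM USP1/UAF1 with compound, after 15 min room-temperature preincubation, in HEPES pH 7.8 buffer containing TCEP, EDTA, BSA and Tween-20.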

[11] = qHTS for Inhibitors of ATXN expression: Validation of Cytotoxic Assay (AID 588349); further: potency means the concentration at half of the fitted maximal effect
Summary of the method: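 HEK293 cells treated with titrated compound for 72 hr at 37 degrees C; viability read as intracellular ATP by CellTiter Glo luminescence.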

[12] = qHTS for Inhibitors of ATXN expression: Validation (AID 588378); further: nearly all actives have a fitted effect of over 75% in size; further: potency means the concentration at half of the fitted maximal effect
Summary of the method: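 Luciferase luminescence (Bright-Glo) from an ATXN2-FFLuc HEK293 line after 24 h compound exposure at 37 °C, preceded by a CellTiter-Fluor fluorescence viability read. Serial dilutions of a reference ATXN2 inhibitor and a luciferase inhibitor served as controls.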

[13] = Validation screen for small molecules that induce genotoxicity in human embryonic kidney (HEK293T) cells expressing luciferase-tagged ELG1 (AID 493106); further: 0% is about no effect
Summary of the method: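 HEK293T cells expressing luciferase-tagged ELG1, 2,000 cells/well, exposed to compound 16 hr at 37 °C, 5% CO2. Luciferase read after ONE-Glo, 30 min at room temperature; increased signal indicates genetic stress.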

[14] = molecular target: Thyrotropin-releasing hormone receptor (Homo sapiens) (UniProt P34981); assay: qHTS for Small Molecule Agonists and Allosteric Enhancers of Human TRH Receptor: Validation Screen for Agonists (AID 493127;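 active means calcium activation more than 3 SD above the typical response in the agonist read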; further: 0% is about no effect); conditions: TRH receptor agonist cell assay; at 2 µM; stronger effect = higher value
Summary of the method: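 TRHR cells loaded with fluo-8 calcium dye; FDSS kinetic fluorescence (Ex 480/Em 530) read at 1 s/cycle after 23 nL compound addition. Agonist-mode calcium response recorded before the 10 nM TRH (EC20) addition.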

[15] = molecular target: Galactokinase (Homo sapiens) (UniProt P51570); assay: qHTS Validation Assay for Inhibitors of Human Galactokinase (GALK) (AID 493189); further: 0% is about no effect
Summary of the method: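 Inhibition was measured as remaining ATP, detected by luciferase luminescence after a 1 h room-temperature reaction. Final conditions: 5 nM GALK, 100 uM galactose, 35 uM ATP, pH 8.0 HEPES buffer.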

[16] = Validation screen for small molecules that induce DNA re-replication in SW480 colon adenocarcinoma cells (AID 504364); further: 0% is about no effect
Summary of the method: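 SW480 cells (250/well) exposed 48 h at 37 C, 5% CO2, then Hoechst-stained 40 min. Nuclear DNA content imaged by fluorescence scanning (405 nm excitation, 500-530 nm emission); re-replication scored as increased nuclei with elevated intensity.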

Ubiquitin carboxyl-terminal hydrolase 1 (Homo sapiens), sequence (O94782 whole entry, looked up): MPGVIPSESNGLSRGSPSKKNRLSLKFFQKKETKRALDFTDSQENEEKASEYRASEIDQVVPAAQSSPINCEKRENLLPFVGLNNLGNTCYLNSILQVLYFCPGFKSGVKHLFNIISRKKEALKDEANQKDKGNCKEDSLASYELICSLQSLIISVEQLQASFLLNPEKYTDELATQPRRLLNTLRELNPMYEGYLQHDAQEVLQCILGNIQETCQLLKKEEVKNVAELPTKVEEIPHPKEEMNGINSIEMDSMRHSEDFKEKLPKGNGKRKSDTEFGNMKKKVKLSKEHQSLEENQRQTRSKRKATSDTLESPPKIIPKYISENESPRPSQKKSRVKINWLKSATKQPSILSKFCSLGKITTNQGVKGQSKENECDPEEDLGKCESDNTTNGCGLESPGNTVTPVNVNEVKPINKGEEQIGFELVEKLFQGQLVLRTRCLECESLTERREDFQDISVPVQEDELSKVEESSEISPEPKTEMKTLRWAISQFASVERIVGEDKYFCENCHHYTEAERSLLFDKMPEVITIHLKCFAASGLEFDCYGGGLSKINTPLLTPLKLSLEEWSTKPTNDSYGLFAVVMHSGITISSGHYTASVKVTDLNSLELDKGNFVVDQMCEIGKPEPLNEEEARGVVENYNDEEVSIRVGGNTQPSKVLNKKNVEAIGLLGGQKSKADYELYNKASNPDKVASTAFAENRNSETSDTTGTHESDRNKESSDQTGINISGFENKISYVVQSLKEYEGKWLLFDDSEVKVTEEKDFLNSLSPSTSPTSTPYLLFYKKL
D(1A) dopamine receptor (Homo sapiens), sequence (P21728 whole entry, looked up): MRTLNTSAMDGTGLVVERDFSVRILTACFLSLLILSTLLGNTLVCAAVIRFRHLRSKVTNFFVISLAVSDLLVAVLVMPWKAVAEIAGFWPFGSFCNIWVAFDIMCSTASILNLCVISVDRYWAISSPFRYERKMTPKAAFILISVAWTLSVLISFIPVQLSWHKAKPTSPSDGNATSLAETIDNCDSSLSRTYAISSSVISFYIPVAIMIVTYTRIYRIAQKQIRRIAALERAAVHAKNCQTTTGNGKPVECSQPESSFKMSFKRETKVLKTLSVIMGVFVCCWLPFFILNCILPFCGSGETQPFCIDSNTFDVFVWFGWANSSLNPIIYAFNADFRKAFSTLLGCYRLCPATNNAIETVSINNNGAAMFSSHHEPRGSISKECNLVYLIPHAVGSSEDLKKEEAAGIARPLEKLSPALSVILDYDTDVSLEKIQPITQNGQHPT
Phosphoglycerate kinase, glycosomal (Trypanosoma brucei brucei), sequence (P07378 whole entry, looked up): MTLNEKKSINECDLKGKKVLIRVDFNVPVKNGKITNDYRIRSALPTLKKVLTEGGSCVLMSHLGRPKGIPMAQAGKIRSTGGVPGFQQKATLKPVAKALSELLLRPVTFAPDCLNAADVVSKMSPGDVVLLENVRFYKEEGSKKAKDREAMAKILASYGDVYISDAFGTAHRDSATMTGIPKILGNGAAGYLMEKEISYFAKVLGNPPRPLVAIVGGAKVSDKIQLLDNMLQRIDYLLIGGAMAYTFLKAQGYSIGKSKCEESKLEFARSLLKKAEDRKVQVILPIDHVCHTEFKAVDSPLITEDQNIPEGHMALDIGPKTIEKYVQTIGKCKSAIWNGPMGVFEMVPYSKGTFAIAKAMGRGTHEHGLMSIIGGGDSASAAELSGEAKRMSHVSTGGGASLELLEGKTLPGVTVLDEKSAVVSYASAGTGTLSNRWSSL
ATPase family AAA domain-containing protein 5 (Homo sapiens), sequence (Q96QE3 whole entry, looked up, the tested form may be a part): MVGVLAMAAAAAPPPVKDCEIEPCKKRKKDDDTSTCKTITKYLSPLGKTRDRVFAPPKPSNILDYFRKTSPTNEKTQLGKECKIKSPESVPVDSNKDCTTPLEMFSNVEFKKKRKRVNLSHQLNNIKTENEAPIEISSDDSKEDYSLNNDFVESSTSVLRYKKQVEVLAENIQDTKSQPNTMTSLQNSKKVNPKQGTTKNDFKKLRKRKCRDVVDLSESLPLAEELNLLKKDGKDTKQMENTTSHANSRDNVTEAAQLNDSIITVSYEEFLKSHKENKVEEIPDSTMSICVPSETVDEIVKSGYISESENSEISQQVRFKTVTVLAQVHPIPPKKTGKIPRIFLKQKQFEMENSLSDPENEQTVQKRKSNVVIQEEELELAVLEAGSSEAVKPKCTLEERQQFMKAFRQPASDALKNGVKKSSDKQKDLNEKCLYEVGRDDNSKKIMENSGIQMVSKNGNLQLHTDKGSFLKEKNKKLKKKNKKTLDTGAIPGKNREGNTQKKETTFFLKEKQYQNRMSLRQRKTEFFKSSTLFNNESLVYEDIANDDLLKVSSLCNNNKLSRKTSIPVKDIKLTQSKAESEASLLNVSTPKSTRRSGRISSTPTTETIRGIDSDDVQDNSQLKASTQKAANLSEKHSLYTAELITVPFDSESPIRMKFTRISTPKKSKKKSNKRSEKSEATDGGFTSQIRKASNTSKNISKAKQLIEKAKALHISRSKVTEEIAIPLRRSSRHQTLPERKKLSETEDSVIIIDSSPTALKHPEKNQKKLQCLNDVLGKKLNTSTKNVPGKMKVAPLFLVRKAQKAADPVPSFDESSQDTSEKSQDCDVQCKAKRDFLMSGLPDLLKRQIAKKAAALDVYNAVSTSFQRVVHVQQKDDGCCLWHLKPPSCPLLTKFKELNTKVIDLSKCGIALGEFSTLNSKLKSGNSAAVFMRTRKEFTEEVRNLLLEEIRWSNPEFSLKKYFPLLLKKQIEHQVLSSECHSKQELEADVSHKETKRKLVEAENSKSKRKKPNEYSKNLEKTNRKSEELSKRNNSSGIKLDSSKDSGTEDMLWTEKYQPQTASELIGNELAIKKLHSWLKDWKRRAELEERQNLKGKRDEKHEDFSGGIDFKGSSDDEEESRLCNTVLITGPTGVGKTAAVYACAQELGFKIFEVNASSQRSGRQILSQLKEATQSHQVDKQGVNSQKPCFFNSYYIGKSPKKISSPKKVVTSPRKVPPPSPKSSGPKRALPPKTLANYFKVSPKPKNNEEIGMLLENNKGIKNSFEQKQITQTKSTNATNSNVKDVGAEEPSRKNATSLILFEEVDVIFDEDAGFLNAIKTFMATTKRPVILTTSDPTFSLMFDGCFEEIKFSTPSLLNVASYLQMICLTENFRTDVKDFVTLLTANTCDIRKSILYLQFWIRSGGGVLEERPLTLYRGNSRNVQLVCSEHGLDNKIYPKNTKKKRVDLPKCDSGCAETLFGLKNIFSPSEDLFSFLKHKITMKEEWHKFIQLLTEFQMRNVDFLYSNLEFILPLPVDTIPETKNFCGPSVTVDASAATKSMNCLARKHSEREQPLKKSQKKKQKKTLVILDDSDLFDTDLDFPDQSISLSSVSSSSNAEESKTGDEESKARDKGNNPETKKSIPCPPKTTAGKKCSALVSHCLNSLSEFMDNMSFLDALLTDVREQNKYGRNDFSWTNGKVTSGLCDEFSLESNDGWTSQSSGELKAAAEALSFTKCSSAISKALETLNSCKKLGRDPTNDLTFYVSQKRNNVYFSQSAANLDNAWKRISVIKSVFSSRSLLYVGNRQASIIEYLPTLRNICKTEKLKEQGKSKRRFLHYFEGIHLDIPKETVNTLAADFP
phosphoglycerate mutase (Leishmania major), sequence (Q4Q090 1-553): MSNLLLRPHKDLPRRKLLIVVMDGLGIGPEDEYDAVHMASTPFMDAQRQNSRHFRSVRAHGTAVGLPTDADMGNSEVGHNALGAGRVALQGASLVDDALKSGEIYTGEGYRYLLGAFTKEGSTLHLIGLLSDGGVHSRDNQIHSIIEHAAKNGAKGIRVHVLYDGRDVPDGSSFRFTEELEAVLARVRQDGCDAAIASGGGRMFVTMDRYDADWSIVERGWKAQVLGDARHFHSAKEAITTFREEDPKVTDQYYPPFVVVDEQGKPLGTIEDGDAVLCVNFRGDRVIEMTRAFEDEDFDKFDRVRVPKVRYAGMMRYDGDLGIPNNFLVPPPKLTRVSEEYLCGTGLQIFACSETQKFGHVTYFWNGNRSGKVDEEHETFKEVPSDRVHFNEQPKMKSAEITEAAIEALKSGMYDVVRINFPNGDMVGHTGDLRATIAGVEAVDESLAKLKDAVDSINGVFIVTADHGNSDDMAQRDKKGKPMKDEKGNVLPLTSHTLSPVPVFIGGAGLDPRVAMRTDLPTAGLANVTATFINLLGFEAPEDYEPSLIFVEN
Peptidyl-prolyl cis-trans isomerase NIMA-interacting 1 (Homo sapiens), sequence (Q13526 whole entry, looked up): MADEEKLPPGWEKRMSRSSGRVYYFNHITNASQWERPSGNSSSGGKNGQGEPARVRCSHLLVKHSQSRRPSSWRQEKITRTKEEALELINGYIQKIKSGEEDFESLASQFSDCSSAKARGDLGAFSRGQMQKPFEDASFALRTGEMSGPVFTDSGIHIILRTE
Thyrotropin-releasing hormone receptor (Homo sapiens), sequence (P34981 whole entry, looked up): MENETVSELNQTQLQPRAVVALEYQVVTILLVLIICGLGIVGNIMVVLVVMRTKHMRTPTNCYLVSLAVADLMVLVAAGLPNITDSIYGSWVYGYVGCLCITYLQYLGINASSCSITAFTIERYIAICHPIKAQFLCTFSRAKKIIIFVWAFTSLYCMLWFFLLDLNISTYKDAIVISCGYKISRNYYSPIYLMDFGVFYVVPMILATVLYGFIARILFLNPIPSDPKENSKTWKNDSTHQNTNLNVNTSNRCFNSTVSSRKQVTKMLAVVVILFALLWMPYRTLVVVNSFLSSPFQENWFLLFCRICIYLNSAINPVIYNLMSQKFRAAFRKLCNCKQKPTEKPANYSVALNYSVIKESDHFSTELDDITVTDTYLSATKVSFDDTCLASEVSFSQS
Galactokinase (Homo sapiens), sequence (P51570 whole entry, looked up): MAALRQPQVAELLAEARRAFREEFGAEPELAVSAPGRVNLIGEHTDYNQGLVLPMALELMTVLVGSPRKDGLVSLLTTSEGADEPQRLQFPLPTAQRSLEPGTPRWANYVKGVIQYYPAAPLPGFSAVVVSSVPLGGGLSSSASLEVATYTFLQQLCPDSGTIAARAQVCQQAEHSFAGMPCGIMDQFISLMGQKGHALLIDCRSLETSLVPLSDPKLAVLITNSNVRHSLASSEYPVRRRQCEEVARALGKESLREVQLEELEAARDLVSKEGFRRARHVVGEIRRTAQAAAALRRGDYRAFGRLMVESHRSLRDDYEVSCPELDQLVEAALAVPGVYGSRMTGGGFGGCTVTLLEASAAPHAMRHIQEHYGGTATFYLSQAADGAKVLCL

Nc1ncnc2c1nc(Sc1ccc(Cl)cc1)n2[C@H]1OC2COP(=O)(O)O[C@@H]2C1O (stereo partly specified)
inactive: Potency [1] | Potency [2] | Potency [3] | Potency [4] | Potency [5] | outcome [6] | Potency [7] | Potency [8] | Potency [9] | Potency [10] | Potency [11] | Potency [12]
3.2%: viability change [5]

CC(C)(C)c1ccc(/C=C/C(=O)Nc2ccc3c(c2)OCCO3)cc1
active: Potency [5] 10.3 µM
-12.9%: viability change [5]
inactive: Potency [1] | Potency [2] | Potency [13] | outcome [6] | Potency [7] | Potency [8] | Potency [9]

O=c1[nH]c(=S)[nH]c(-c2ccccc2)c1Cc1c(O)ccc2ccccc12
inactive: Potency [1] | Potency [2] | Potency [3] | Potency [13] | Potency [4] | Potency [7] | Potency [8] | Potency [9] | Potency [11] | Potency [12]

COc1cc(/C=C(\C#N)C(=O)Nc2nnc(C(F)(F)F)s2)ccc1OCc1ccc(C(F)(F)F)cc1C(F)(F)F
active: Potency [7] 23.9 µM
inactive: Potency [1] | Potency [2] | Potency [13] | outcome [6] | Potency [9] | Potency [11]

Brc1c(Br)c(Br)c2[nH]cnc2c1Br
active: Potency [4] 4.61 µM
inactive: Potency [1] | Potency [3] | Potency [13] | outcome [6] | Potency [7] | Potency [8] | Potency [11]

C[C@H]1CC2C3CCC4=CC(=O)C=C[C@]4(C)[C@@]3(Cl)[C@@H](O)C[C@]2(C)[C@@]1(O)C(=O)CO (stereo partly specified)
active: Potency [5] 0.0164 µM
4.17%: viability change [5]
inactive: Potency [1] | Potency [2] | Potency [3] | Potency [13] | Potency [4] | Potency [7] | Potency [8] | Potency [9] | Potency [11] | Potency [12]

CCCCCCCCCCC(C)(C)C(=O)Nc1c(OC)cc(OC)cc1OC
active: Potency [10] 44.7 µM
inactive: Potency [1] | Potency [2] | Potency [13] | Potency [4] | outcome [6] | Potency [7] | Potency [8] | Potency [9] | Potency [11] | Potency [12]

O=C(O)CCC/C=C\C[C@@H]1[C@@H](/C=C/[C@H](O)C2Cc3ccccc3C2)[C@@H](F)C[C@@H]1O
inactive: Potency [1] | Potency [2] | Potency [3] | Potency [13] | Potency [4] | outcome [6] | Potency [7] | Potency [8] | Potency [9] | Potency [11] | Potency [12]

Nc1nc2c(cnn2CCc2ccccc2)c2nc(-c3ccco3)nn12
inactive: Potency [1] | Potency [2] | Potency [3] | Potency [4] | Potency [5] | outcome [6] | Potency [7] | Potency [8] | Potency [9] | Potency [10] | Potency [11] | Potency [12]
-1.96%: viability change [5]

CCCCCCCC/C=C\CCCCCCCC(=O)NCCc1ccc(O)c(O)c1
active: Potency [2] 4.61 µM | Potency [11] 31.6 µM | Potency [12] 20 µM
inactive: Potency [1] | Potency [3] | activation [14] 1.94% | outcome [6] | Potency [15] | Potency [16] | Potency [7] | Potency [9]

N#Cc1cc([N+](=O)[O-])c2sc(C(N)=O)[n+]([O-])c2c1
active: Potency [4] 16.4 µM
inactive: Potency [1] | Potency [2] | Potency [13] | outcome [6] | Potency [7] | Potency [8] | Potency [9] | Potency [11] | Potency [12]

CCCCCCC(=O)OC1CC(C)(C)NC(C)(C)C1
2.37%: viability change [5]
inactive: Potency [1] | Potency [2] | Potency [3] | Potency [13] | Potency [5] | outcome [6] | Potency [7] | Potency [8] | Potency [9] | Potency [10] | Potency [11] | Potency [12]

CC(=O)O[C@H]1Cc2ccccc2N(C(N)=O)c2ccccc21
-3.02%: viability change [5]
inactive: Potency [1] | Potency [2] | Potency [3] | Potency [4] | Potency [5] | outcome [6] | Potency [7] | Potency [8] | Potency [9] | Potency [10] | Potency [11] | Potency [12]
